Laboratory results: the supplement of paper PMC10849652
The full data set covers some 7,900 targets. This sample favours those with a hit. About 0.6% of all pairs of compound and target were hits.

How the values were obtained:
Experiment in all cases: log2 fold change, soluble protein after heating vs DMSO (PISA); higher = thermal stabilisation; K562 cells, 10 uM, 30 min; active = over 0.2 and 3.5 SD of the protein, either way, in both replicates (recomputed)
erlotinib = compound: C#Cc1cccc(Nc2ncnc3cc(OCCOC)c(OCCOC)cc23)c1 [erlotinib]
Procedure, shortened: (§1)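 Soluble protein was defined as the supernatant after 21,000xg for 90 min. It came from K562 cells at 2×10^6 cells/mL given 10 μM compound for 30 min, heated in aliquots for 3 min across 48°C-58°C, pooled, and extracted in PBS with 0.5% NP-40 at 4°C, and was quantified by TMTpro 16plex LC-MS/MS with equalised channel sums. Thermal stability against control samples, from duplicates, is reported as log2 fold change.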

[1] = compound: C/C(=N\NC(=O)C1=CC(=CC=C1)S(=O)(=O)N2CCOCC2)/C3=C(C=CC(=C3)Cl)O
Procedure, shortened: as §1

[2] = compound: C1=CC(=C(C=C1Cl)C2=NC3=NC=CN=C3C(=N2)NC4=CC=NC=C4)F
Procedure, shortened: as §1

[3] = compound: C1=CC(=CC=C1C2=NC3=C(N2)C=C(C=C3)C(=O)N)OC4=CC=C(C=C4)Cl
Procedure, shortened: as §1

[4] = compound: C1=CC2=C(C=CC(=C2)/C=C\3/C(=O)NC(=NCC4=CC=CS4)S3)N=C1
Procedure, shortened: as §1

[5] = compound: C1=CC2=NC=CN=C2C=C1/C=C/3\C(=O)NC(=O)S3
Procedure, shortened: as §1

[6] = compound: C1=CC=C(C=C1)C2=NC(=C(N2)C3=CC=NC=C3)C4=CC(=C(C=C4)Cl)O
Procedure, shortened: as §1

[7] = compound: C1=CC=C2C(=C1)C3=NNC4=CC=CC(=C43)C2=O
Procedure, shortened: as §1

[8] = compound: C1CCN(C1)C(=O)NC2=CC=CC(=C2)NC3=NC=C(C(=N3)NCCC4=CN=CN4)Br
Procedure, shortened: as §1

[9] = compound: C1CN(CCC1(CC2=CC=C(C=C2)Cl)N)C3=NC=NC4=C3C=CN4
Procedure, shortened: as §1

Measured: log2 fold change

METTL18 (UniProt O95568)
Sequence of UniProt O95568 (O95568 whole entry, looked up): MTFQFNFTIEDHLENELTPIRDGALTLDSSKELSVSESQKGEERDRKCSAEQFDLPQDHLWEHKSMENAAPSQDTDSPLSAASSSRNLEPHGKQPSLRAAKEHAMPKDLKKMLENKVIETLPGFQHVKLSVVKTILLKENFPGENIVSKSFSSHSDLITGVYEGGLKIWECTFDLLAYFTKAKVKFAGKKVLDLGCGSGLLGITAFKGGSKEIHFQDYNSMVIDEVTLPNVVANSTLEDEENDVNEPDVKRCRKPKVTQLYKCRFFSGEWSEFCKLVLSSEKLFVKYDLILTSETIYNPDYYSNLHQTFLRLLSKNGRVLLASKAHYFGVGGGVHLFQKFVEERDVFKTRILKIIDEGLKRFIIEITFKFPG
inactive: erlotinib -0.042 | [1] -0.037 | [2] -0.08 | [3] 0.027 | [4] 0.038 | [5] 0.046 | [6] -0.039 | [7] -0.06 | [8] 0.028 | [9] 0.078

IK (UniProt Q13123)
Sequence of UniProt Q13123 (Q13123 whole entry, looked up): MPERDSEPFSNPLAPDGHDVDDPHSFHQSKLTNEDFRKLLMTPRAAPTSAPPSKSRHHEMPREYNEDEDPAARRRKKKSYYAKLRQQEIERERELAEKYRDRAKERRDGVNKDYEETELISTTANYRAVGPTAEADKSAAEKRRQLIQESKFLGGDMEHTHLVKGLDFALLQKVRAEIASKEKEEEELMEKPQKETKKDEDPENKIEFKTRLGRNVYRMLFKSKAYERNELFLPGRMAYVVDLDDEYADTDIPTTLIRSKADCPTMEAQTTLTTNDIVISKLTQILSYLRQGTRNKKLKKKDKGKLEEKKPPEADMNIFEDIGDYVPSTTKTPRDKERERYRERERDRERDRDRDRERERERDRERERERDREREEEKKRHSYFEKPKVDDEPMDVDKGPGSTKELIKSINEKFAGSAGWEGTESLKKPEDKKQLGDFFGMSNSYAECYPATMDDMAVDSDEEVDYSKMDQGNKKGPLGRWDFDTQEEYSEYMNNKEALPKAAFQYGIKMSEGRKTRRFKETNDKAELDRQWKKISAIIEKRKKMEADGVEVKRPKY
inactive: erlotinib 0.049 | [1] 0 | [2] -0.069 | [3] 0 | [4] 0.055 | [5] -0.022 | [6] -0.016 | [7] -0.11 | [8] -0.004 | [9] -0.065

IWS1 (UniProt Q96ST2)
inactive: erlotinib 0.029 | [1] 0.029 | [2] 0.091 | [3] 0 | [4] -0.033 | [5] 0.022 | [6] -0.013 | [7] -0.077 | [8] -0.067 | [9] -0.033

MAST4 (UniProt O15021)
inactive: erlotinib -0.016 | [1] 0.101 | [2] 0.082 | [3] 0.054 | [4] 0.032 | [5] 0.048 | [6] -0.086 | [7] -0.02 | [8] -0.007 | [9] -0.094

LARP4 isoform 4 (UniProt Q71RC2)
Sequence of UniProt Q71RC2 (Q71RC2 whole entry, looked up): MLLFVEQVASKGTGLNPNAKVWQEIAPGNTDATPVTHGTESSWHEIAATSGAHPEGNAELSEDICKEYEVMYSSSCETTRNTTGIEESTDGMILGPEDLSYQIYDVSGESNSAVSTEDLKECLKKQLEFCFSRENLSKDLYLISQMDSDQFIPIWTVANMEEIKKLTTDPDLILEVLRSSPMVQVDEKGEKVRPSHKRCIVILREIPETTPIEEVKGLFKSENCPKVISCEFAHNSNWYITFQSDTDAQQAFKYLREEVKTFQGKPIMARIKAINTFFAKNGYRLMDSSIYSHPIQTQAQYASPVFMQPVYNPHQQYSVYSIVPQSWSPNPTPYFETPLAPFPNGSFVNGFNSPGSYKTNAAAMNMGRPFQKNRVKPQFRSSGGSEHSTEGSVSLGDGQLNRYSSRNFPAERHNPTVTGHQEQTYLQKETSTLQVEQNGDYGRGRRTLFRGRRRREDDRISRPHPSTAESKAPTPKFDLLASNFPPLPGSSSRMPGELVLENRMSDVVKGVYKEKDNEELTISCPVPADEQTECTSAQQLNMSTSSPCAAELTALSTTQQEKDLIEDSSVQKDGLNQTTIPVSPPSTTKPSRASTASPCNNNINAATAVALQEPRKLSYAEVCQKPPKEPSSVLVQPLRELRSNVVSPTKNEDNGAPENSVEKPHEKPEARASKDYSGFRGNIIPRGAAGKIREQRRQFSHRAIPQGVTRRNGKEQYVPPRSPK
inactive: erlotinib 0.015 | [1] 0.007 | [2] -0.123 | [3] 0.055 | [4] 0.086 | [5] 0.002 | [6] -0.028 | [7] -0.044 | [8] -0.004 | [9] -0.035

MAP2K1 (UniProt Q02750)
Sequence of UniProt Q02750 (Q02750 whole entry, looked up): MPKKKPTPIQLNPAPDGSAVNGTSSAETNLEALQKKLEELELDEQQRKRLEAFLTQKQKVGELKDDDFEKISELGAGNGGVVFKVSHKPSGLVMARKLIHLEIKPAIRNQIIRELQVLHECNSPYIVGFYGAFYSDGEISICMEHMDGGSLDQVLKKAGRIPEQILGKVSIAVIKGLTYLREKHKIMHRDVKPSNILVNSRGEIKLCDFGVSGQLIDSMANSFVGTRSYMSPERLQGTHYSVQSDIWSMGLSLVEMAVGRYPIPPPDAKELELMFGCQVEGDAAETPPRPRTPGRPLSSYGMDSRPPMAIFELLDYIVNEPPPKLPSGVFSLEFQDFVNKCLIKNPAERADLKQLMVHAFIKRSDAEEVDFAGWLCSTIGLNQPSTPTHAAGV
inactive: erlotinib -0.012 | [1] 0.001 | [2] 0.037 | [3] -0.001 | [4] 0.074 | [5] 0.014 | [6] -0.028 | [7] -0.005 | [8] -0.002 | [9] -0.003

LNPK (UniProt Q9C0E8)
Sequence of UniProt Q9C0E8 (Q9C0E8 whole entry, looked up): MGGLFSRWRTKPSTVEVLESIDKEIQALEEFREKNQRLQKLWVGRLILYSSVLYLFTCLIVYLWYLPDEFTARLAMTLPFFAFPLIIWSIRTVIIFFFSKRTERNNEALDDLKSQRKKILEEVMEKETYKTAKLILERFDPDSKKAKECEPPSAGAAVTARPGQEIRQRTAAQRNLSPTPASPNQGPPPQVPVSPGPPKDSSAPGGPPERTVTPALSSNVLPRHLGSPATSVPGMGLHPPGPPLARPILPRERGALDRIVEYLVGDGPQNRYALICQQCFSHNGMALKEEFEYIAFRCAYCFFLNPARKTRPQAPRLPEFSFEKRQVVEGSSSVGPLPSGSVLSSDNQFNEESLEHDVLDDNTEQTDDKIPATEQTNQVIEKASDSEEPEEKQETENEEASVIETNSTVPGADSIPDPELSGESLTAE
inactive: erlotinib 0.011 | [1] -0.028 | [2] 0.05 | [3] 0 | [4] -0.018 | [5] 0.058 | [6] 0 | [7] -0.02 | [8] 0.007 | [9] 0.089

MFSD5 isoform 2 (UniProt Q6N075)
Sequence of UniProt Q6N075 (Q6N075 whole entry, looked up): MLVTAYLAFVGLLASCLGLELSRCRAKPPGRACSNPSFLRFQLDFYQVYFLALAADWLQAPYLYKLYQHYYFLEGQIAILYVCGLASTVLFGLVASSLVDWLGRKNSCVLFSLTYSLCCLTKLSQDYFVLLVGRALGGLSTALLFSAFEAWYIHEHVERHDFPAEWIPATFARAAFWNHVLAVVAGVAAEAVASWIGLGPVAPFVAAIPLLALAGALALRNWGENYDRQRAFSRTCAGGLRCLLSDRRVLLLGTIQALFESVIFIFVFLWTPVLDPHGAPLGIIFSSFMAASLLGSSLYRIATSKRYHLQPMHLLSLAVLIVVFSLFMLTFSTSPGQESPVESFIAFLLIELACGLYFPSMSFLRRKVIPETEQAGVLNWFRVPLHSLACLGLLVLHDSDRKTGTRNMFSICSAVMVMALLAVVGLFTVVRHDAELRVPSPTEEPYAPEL
inactive: erlotinib 0.147 | [1] 0.057 | [2] 0.041 | [3] 0.115 | [4] -0.061 | [5] 0.038 | [6] -0.144 | [7] 0.109 | [8] 0.014 | [9] 0.034

KIF3A (UniProt Q9Y496)
inactive: erlotinib -0.222 | [1] -0.06 | [2] -0.069 | [3] -0.122 | [4] -0.049 | [5] 0.034 | [6] -0.062 | [7] -0.025 | [8] -0.011 | [9] -0.067

MCL1 (UniProt Q07820)
Sequence of UniProt Q07820 (Q07820 whole entry, looked up): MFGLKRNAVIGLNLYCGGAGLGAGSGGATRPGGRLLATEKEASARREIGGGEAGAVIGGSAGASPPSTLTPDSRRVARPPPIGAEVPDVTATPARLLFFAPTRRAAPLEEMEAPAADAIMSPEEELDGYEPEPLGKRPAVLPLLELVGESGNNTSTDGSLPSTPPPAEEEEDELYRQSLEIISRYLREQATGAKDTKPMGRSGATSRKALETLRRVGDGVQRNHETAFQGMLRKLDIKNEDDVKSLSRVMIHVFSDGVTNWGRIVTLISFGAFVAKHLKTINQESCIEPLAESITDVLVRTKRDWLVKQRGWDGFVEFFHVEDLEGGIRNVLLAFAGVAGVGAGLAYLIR
inactive: erlotinib -0.225 | [1] 0 | [2] -0.037 | [3] -0.01 | [4] -0.057 | [5] 0.027 | [6] -0.121 | [7] -0.161 | [8] -0.039 | [9] 0

ILF3 isoform 7 (UniProt Q12906)
inactive: erlotinib -0.068 | [1] -0.084 | [2] -0.266 | [3] -0.004 | [4] -0.049 | [5] 0.099 | [6] -0.061 | [7] -0.01 | [8] 0.054 | [9] -0.186

LDAH isoform 2 (UniProt Q9H6V9)
Sequence of UniProt Q9H6V9 (Q9H6V9 whole entry, looked up): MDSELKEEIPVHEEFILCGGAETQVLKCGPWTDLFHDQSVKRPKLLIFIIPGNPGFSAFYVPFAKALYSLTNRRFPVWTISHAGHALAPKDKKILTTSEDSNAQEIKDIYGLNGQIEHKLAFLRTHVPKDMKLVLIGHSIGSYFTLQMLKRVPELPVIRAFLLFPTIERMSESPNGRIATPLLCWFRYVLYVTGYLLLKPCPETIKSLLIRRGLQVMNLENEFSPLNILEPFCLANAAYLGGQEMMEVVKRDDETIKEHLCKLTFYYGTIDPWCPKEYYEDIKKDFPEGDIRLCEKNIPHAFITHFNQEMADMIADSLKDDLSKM
inactive: erlotinib 0.116 | [1] 0.052 | [2] -0.101 | [3] -0.041 | [4] 0.047 | [5] 0 | [6] 0.018 | [7] 0 | [8] 0.06 | [9] -0.006

MFGE8 (UniProt Q08431)
Sequence of UniProt Q08431 (Q08431 whole entry, looked up): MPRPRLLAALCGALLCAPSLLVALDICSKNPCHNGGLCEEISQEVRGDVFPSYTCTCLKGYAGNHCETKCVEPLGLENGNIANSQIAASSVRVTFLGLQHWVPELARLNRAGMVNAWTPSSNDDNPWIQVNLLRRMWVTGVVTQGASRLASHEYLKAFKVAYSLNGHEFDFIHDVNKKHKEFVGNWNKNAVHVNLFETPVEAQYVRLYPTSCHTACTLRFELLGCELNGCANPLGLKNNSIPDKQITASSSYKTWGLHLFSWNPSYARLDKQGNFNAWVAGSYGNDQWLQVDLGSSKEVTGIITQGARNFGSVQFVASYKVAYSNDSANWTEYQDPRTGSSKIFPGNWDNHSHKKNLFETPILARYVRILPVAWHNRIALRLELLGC
inactive: erlotinib -0.135 | [1] -0.032 | [2] -0.149 | [3] 0.045 | [4] -0.059 | [5] -0.024 | [6] 0.024 | [7] 0.095 | [8] -0.041 | [9] -0.066

METAP1D (UniProt Q6UB28)
Sequence of UniProt Q6UB28 (Q6UB28 whole entry, looked up): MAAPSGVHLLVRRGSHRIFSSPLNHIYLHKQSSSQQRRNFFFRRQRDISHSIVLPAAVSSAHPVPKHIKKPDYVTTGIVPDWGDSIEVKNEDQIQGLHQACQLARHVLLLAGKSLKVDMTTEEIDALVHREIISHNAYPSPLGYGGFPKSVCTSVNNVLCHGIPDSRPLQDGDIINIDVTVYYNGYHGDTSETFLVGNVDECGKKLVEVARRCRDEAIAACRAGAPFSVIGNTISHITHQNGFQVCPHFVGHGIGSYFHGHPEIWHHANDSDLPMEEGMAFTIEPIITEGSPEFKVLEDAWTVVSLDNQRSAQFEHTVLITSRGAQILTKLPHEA
inactive: erlotinib -0.061 | [1] -0.307 | [2] -0.02 | [3] 0.025 | [4] -0.004 | [5] -0.014 | [6] 0.005 | [7] -0.002 | [8] -0.018 | [9] 0.033

MDN1 (UniProt Q9NU22)
inactive: erlotinib 0.063 | [1] 0.11 | [2] 0.02 | [3] -0.025 | [4] 0.144 | [5] 0.037 | [6] 0.02 | [7] -0.022 | [8] -0.025 | [9] 0
